The panel holds about 79,000 compounds, 15% with a hit somewhere; the sample as a whole holds those more often. A number with no mark means an inactive call. Cut-off read from the data, not from the text of the source: active = growth inhibition above about 70%; inactive = the rest.
Experiment: NCI Yeast Anticancer Drug Screen. Data for the sgs1 mgt1 strain (AID 161);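 note: 0% = growth of cultures given vehicle only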
Conditions: S. cerevisiae sgs1 mgt1 strain, at 50.0 µM, active compounds read high
Experimental: Growth inhibition of yeast strains with defined genetic alterations is measured as a screen for potential anti-cancer activity. Selected strains with alterations in DNA damage repair or cell cycle control were exposed to compounds and growth inhibition was measured relative to vehicle treated controls. The strain used in this assay is sgs1 mgt1
For `O=C(O)c1c(O)c(O)cc2ccccc12`, the growth inhibition was -13.4%.
For `CC(O)CN(CC(C)O)c1ccc2c(c1)Cc1ccccc1-2` (stereo not given), the growth inhibition was 13.8%.
`CC(Oc1ccc2cc(C(=O)c3ccccc3)c(=O)oc2c1)C(=O)O` (stereo not given) showed a growth inhibition of 19.2%.
For `CC(=O)CCCO`, the growth inhibition was -0.8%.
In the case of `N#CCc1c(-c2ccccn2)[nH]c2ccccc12`, the growth inhibition is reported as -3%.
For `C/C=C/C1OCC(C)([N+](=O)[O-])CO1` (stereo not given), the growth inhibition was 19.4%.
For `CC1(C)C2CCC(I)(C2)C1I` (stereo not given), the growth inhibition was -17.3%.
For `Cc1c(C(=O)O)[nH]c2c(Cl)ccc(C)c2c1=O`, the growth inhibition was 9.5%.
Molecule `COc1ccc2c(c1)-c1cc(OC)ccc1C2c1ccccc1` has a growth inhibition of -7.6%.
With `COc1ccc(C2=C(Cl)c3cc(OC)c(OC)cc3C2=O)cc1OC` the growth inhibition was -7.05%.
Work on `Cc1cc(S(N)(=O)=O)c(SCc2nc(N)nc(N(C)C)n2)cc1Cl` yielded a growth inhibition of -20.3%.
With `Clc1ccc(CSc2cnnc(SCc3ccc(Cl)c(Cl)c3)c2SCc2ccc(Cl)c(Cl)c2)cc1Cl` the growth inhibition was 3.9%.
`OC1OC2COC(c3ccccc3)OC2C(O)C1O` (stereo not given) gave a growth inhibition of 8.15%.
In the case of `NC(=O)NCC(N)C(=O)O` (stereo not given), the growth inhibition is reported as -2.3%.
With `C=CCCCCCCCCCCCCCCCCC` the growth inhibition was -13.3%.
In the case of `COc1ccc(/C=C2\N=C(c3ccc([N+](=O)[O-])cc3)OC2=O)cc1Br`, the growth inhibition is reported as 27.5%.
`NNC(=S)NNc1ccccc1` gave a growth inhibition of 56.1%.
`CCOC(=O)/C(=C/n1c(=S)[nH]c2ccc([N+](=O)[O-])cc21)C(=O)c1ccccc1` showed a growth inhibition of -12.9%.
With `Cc1cc(N(CCC#N)CCC#N)ccc1/C=C1N=C(/C=C/c2ccccc2)OC(=O)N\1` the growth inhibition was 4.7%.
Molecule `CCCC(O)C(CC)[N+](=O)[O-]` (stereo not given) has a growth inhibition of 5%.
In the case of `COC(=O)CCCCCCCCC(=O)OC`, the growth inhibition is reported as 8.8%.
Molecule `Cc1ccc(S(=O)(=O)N/N=C/C(O)C(O)C(O)C(O)CO)cc1` (stereo not given) has a growth inhibition of -14.8%.
In the case of `CCOc1ccccc1NC(=O)CC(C(=O)OC)C(=O)C(=O)OC` (stereo not given), the growth inhibition is reported as -24.1%.
Work on `CCS(=O)CCC(N)C(=O)O` (stereo not given) yielded a growth inhibition of 1.65%.
In the case of `O=C(O)c1c(O)ccc(O)c1C(=O)O`, the growth inhibition is reported as -29.7%.
In the case of `CCCCCCCCCCCCCCCCc1c(C(=O)OC)nc(NN)[nH]c1=O`, the growth inhibition is reported as -26.5%.
For `CCc1ccccc1NC(=O)C1=C(C)NC(C)=C(C(=O)Nc2ccccc2CC)C1c1ccc(NC(C)=O)cc1`, the growth inhibition was 3.25%.
Work on `CC(=O)Nc1ccc(S(=O)(=O)NNC(=O)C(=O)Nc2cccc(Cl)c2)cc1` yielded a growth inhibition of -18.2%.
In the case of `CCN(CC)CCCn1c(-c2ccccc2)ccc1-c1ccccc1`, the growth inhibition is reported as 8.1%.
`CC(C)CC(NC(=O)CN1C(=O)c2ccccc2C1=O)C(=O)O` (stereo not given) showed a growth inhibition of 7.4%.
Work on `Cc1cc([N+](=O)[O-])cc(C)c1N` yielded a growth inhibition of 3.3%.
For `CCCCCCC(=O)C(N)Cc1ccccc1` (stereo not given), the growth inhibition was 3.7%.
In the case of `COc1cc(Br)c(C=O)cc1OC`, the growth inhibition is reported as 13.6%.
With `CC(C)CC(C)(O)C(N)=O` (stereo not given) the growth inhibition was -29%.
Work on `C/C(O)=C(\N=Nc1ccccc1)C(N)=O` yielded a growth inhibition of 5.9%.
In the case of `O=C(O)C1=C(c2ccccc2)C=C(c2ccccc2)C1`, the growth inhibition is reported as 12.8%.
With `CC(C)CC(Nc1ccc2ccccc2c1)C(N)=O` (stereo not given) the growth inhibition was 10.2%.
`CC(=O)N1C(=O)C2(Nc3cccnc3N2)c2ccccc21` (stereo not given) showed a growth inhibition of -1.8%.
With `Cc1ccc(S(=O)(=O)OC2CCCC2OS(=O)(=O)c2ccc(C)cc2)cc1` (stereo not given) the growth inhibition was -8.5%.
With `c1ccc(-c2ccc(-c3ccccc3)c(-c3ccc4c(c3)CCC4)c2-c2ccccc2)cc1` the growth inhibition was 7.25%.
